Reference: the supplement of paper PMC11732987, “Enantioselective OTUD7B fragment discovery through chemoproteomics screening and high-throughput optimisation” (Communications Chemistry, 2025)

Columns and labels:
Assay in all cases: log2 ratio of Biotin-Ahx-Ub-VS probe labelling (fragment/DMSO); higher = less target engagement (more negative = stronger competition), active = hit call of the paper (q ≤ 0.05, log2 ratio ≤ -1)
Conditions in all cases: compound concentration: 200 uM; treatment time: 3 h
OTUD6B = target: T1, OTUD6B (UniProt Q8N6M0)
T1 sequence (whole entry): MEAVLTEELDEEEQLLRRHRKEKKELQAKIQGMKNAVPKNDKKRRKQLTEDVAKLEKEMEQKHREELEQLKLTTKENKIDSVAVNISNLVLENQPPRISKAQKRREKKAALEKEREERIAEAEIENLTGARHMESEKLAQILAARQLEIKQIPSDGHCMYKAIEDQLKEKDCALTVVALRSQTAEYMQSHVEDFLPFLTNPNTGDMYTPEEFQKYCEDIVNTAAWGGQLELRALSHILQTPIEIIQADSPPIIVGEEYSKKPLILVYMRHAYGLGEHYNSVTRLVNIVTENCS
Summary of the method: (§1)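 Values give the average log2 ratio of fragment to vehicle, assessed by unpaired t-test on global-median-normalised Spectronaut label-free quantities. Proteins needed ≥2 unique peptides. HEK293T lysate (495 µg per sample) was treated in triplicate with fragment at 200 µM or vehicle for 3 h and then with Biotin-Ahx-Ub-VS at 0.5 µM final for 1 h. Labelled DUBs were NeutrAvidin-enriched, digested and run by diaPASEF LC-MS/MS.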

OTUD7B = target: T2, OTUD7B (UniProt Q6GQQ9)
T2 sequence (whole entry): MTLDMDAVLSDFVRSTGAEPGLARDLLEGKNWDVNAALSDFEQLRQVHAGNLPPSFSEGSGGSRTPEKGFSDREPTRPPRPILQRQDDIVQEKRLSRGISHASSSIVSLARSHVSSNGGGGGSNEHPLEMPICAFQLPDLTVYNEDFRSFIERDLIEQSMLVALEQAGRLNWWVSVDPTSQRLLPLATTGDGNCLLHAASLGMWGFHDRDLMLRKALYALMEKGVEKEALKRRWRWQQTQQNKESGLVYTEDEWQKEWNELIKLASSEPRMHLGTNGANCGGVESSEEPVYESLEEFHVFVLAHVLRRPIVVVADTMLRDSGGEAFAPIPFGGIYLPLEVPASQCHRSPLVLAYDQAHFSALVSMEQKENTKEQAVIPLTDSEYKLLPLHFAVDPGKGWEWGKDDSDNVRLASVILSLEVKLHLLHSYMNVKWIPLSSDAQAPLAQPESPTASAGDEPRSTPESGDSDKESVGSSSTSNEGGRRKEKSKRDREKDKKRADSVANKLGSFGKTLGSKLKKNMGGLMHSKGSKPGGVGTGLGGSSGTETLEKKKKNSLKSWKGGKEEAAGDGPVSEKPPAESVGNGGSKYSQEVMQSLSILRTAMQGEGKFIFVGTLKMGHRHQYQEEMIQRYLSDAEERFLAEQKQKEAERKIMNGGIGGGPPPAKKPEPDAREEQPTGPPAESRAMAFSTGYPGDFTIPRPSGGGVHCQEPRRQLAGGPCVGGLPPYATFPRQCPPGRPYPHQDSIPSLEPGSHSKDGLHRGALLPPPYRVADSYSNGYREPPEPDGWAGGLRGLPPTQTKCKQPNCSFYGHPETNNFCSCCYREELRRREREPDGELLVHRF
Summary of the method: as §1

PRPF8 = PRPF8 (UniProt Q6P2Q9)
Summary of the method: as §1

PSMD7 = target: T3, PSMD7 (UniProt P51665)
T3 sequence (whole entry): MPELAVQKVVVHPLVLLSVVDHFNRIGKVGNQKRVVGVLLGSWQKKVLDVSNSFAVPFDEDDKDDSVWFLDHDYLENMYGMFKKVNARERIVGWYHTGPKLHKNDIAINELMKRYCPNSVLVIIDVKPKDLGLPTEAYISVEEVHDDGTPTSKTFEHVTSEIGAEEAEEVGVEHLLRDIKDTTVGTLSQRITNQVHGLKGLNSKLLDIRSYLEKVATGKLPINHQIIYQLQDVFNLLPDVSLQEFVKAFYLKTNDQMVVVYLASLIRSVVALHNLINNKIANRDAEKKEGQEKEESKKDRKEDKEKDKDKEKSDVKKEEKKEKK
Summary of the method: as §1

UCHL1 = UCHL1 (UniProt P09936)
Summary of the method: as §1

UCHL3 = target: T4, UCHL3 (UniProt P15374)
T4 sequence (whole entry): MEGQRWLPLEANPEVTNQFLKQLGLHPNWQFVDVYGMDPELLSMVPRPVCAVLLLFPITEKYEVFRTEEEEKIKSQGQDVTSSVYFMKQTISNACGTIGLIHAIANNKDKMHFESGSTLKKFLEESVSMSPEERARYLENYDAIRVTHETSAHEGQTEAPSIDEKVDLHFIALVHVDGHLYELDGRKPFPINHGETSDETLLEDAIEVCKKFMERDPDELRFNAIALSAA
Summary of the method: as §1

UCHL5 = target: T5, UCHL5 (UniProt Q9Y5K5)
T5 sequence (whole entry): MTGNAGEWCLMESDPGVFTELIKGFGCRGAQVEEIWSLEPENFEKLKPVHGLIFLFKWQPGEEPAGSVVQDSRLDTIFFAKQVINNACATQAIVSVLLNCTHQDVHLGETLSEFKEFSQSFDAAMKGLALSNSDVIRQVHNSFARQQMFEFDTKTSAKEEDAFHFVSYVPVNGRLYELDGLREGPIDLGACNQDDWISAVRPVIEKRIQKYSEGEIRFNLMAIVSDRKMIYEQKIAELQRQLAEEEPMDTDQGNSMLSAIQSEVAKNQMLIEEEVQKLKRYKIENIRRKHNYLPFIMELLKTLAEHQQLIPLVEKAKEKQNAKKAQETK
Summary of the method: as §1

USP10 = USP10 (UniProt Q14694)
Summary of the method: as §1

USP15 = target: T6, USP15 (UniProt Q9Y4E8)
T6 sequence (whole entry): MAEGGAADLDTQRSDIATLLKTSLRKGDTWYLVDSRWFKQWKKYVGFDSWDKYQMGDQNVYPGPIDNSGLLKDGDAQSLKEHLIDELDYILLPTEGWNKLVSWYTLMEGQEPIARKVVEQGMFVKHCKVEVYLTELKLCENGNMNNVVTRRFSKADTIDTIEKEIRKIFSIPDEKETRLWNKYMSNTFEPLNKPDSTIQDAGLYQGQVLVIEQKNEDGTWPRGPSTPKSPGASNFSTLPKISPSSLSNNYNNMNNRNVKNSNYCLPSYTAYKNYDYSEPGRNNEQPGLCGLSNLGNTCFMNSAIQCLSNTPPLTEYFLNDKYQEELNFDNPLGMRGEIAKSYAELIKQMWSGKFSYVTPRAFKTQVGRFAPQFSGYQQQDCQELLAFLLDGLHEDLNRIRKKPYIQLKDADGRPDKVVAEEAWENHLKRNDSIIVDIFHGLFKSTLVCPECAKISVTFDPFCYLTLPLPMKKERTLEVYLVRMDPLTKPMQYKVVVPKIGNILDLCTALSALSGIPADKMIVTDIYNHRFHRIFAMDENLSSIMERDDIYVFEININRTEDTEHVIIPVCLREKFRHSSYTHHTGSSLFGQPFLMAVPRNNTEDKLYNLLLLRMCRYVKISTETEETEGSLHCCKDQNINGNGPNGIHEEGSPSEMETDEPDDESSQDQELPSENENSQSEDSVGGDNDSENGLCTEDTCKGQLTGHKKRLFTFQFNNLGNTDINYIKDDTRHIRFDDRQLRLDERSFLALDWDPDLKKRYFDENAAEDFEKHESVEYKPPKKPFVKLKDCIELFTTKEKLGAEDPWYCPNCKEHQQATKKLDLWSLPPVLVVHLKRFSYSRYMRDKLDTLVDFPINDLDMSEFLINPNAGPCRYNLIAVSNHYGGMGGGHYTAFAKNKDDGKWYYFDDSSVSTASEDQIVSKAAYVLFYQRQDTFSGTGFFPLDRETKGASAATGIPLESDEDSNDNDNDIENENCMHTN
Summary of the method: as §1

USP16 = USP16 (UniProt Q9Y5T5)
Summary of the method: as §1

Measured: log2 ratio of Biotin-Ahx-Ub-VS probe labelling

Chain of USP16 (Q9Y5T5 whole entry, looked up): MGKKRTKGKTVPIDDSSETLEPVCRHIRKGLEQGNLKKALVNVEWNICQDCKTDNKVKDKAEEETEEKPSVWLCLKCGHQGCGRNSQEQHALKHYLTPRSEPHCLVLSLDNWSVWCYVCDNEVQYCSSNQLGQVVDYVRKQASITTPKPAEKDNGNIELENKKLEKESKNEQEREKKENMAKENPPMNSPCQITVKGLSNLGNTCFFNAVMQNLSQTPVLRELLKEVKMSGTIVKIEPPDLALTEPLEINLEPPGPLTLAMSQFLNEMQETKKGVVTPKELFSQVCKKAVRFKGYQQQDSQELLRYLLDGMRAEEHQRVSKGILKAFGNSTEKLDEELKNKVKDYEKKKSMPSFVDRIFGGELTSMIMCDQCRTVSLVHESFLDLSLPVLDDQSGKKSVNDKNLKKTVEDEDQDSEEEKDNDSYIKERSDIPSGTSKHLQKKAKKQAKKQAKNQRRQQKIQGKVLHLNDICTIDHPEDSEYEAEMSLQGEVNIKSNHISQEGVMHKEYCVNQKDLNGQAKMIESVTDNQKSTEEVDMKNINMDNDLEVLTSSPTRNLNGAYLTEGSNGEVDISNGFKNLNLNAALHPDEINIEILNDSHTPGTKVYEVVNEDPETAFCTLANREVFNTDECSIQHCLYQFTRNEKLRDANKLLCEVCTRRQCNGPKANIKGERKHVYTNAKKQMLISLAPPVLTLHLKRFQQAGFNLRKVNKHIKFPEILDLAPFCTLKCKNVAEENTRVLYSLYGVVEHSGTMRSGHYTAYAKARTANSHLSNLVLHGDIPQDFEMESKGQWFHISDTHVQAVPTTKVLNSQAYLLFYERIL
Chain of USP10 (Q14694 whole entry): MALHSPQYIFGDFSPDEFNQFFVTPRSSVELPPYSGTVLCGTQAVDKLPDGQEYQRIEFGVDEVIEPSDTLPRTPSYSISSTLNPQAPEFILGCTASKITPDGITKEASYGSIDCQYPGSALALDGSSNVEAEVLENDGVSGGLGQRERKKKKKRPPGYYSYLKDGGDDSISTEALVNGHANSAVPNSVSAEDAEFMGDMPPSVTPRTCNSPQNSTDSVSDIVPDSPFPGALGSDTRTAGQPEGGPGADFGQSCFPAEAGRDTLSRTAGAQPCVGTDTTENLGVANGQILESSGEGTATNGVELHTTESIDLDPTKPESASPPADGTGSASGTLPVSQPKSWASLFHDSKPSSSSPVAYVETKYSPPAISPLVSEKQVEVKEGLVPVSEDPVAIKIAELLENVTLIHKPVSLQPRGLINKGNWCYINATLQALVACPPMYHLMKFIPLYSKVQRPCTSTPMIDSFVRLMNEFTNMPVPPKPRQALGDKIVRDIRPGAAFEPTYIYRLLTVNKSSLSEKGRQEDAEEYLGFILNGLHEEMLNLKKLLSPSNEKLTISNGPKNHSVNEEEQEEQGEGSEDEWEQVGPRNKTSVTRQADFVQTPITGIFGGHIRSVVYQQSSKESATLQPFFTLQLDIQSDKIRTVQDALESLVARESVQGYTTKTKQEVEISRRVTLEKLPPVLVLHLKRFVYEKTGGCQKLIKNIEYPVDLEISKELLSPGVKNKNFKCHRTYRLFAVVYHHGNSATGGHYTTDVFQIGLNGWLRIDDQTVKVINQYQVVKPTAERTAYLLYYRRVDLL
Chain of UCHL1 (P09936 whole entry, looked up): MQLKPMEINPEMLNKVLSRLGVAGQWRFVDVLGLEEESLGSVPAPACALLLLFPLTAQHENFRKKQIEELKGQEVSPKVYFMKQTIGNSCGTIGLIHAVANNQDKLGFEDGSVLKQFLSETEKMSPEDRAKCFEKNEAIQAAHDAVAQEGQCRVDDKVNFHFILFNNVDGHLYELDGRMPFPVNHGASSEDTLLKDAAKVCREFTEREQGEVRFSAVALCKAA

Cc1cc(C2CCCN2C(=O)CCl)nn1C.Cl (stereo not given)
inactive: OTUD6B -0.252 | OTUD7B -0.142 | PRPF8 0.0171 | PSMD7 -0.218 | UCHL3 0.3 | UCHL5 -0.218 | USP10 -0.132 | USP15 -0.246 | USP16 -0.631
active: UCHL1 -1.54
